{"source": "paper PMC4336329", "about": "(PLoS ONE, 2015)", "note": "The campaign covered roughly 310,000 compounds. About 2,200 (0.71%) showed an effect of 50% or more. Effects have a minus sign here. This excerpt belongs to a sample that is enriched for strong results.", "data": [{"target": "human ether-à-go-go-related gene (hERG) potassium channel (human, UniProt Q12809)", "sequence (Q12809 whole entry, looked up)": "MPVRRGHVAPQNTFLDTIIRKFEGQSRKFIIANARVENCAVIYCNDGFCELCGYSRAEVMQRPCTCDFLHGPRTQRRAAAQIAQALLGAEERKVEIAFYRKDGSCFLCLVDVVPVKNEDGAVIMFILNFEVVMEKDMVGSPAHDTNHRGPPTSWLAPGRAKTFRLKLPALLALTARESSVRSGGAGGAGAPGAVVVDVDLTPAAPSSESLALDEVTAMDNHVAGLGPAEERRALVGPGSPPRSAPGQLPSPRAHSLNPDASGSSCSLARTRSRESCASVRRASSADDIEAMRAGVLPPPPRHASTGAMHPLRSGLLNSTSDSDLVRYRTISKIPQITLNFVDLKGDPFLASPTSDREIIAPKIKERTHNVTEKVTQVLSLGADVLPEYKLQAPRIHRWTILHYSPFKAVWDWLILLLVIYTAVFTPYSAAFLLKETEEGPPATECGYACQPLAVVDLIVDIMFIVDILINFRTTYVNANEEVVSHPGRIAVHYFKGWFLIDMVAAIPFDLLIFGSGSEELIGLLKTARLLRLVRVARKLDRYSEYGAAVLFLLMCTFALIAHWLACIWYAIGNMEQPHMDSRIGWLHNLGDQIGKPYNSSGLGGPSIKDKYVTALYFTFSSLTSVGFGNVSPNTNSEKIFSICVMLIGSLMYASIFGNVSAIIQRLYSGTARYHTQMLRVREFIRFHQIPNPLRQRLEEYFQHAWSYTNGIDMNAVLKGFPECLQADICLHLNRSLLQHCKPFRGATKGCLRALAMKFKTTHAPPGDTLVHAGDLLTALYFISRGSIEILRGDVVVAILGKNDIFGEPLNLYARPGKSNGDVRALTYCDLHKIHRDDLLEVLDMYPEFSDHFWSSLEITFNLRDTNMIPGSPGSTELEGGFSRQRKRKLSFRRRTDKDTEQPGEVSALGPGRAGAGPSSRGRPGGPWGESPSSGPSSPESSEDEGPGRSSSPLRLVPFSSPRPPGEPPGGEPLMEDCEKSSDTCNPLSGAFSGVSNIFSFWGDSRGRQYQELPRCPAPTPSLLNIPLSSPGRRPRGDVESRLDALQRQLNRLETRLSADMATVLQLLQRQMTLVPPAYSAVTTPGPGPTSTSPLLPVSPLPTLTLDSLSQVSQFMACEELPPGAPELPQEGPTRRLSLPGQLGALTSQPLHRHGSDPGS", "assay": "primary screen, population patch clamp on CHO cells stably expressing hERG; higher = less effect of the substance", "protocol": "Briefly, Chinese hamster ovary (CHO) cells stably expressing the hERG channel were dislodged from tissue culture flasks and dispensed into PPC plates. […] During the recording, background leak currents were estimated by a 100 ms step to -80 mV from an initial holding potential of -70 mV and subtracted from the subsequent current measurement. The campaign was conducted in two phases using slight differences in recording protocol. In the first phase, the initial voltage pulse used a 100 ms step to -30 mV from a holding potential of -70 mV, a 2 s conditioning step to +25 mV, and a 2 s test step to -30 mV. During the second phase of the screen, the potential during the conditioning step was raised to +45 mV. In both phases of the campaign, a secondary voltage pulse was applied using the same parameters as the second phase initial pulse. The initial and secondary pulses were applied in the absence of compound, and upon application of 1 μM and 10 μM test concentrations. Small molecule effects on hERG current density were quantified by […].", "units": {"hERG current change (%, negative = inhibition) at 1uM": "%"}, "values": [{"smiles": "COc1ccc(NC(=O)CCCn2cc([N+](=O)[O-])cn2)cc1", "hERG current change (%, negative = inhibition) at 1uM": 1.91}, {"smiles": "CCOC(=O)c1cnc2ccc(OCC)cc2c1NCc1ccccc1", "hERG current change (%, negative = inhibition) at 1uM": -12.8}, {"smiles": "CCN1/C(=C/C=C/C=C/c2sc3ccccc3[n+]2CC)Sc2ccccc21.[I-]", "hERG current change (%, negative = inhibition) at 1uM": -37.5}, {"smiles": "Cc1ccc(C(=O)N/C(=C/c2ccc(F)cc2)C(=O)NCc2ccncc2)cc1", "hERG current change (%, negative = inhibition) at 1uM": -78.4}, {"smiles": "CN(Cc1ccc(OC(F)F)cc1)C(=O)c1ccc(S(=O)(=O)N(C)c2ccccc2)cc1", "hERG current change (%, negative = inhibition) at 1uM": -19.2}, {"smiles": "O=C(CSc1nnc(-c2ccccn2)n1Cc1ccccc1)Nc1ccc2c(c1)OCO2", "hERG current change (%, negative = inhibition) at 1uM": 7.03}, {"smiles": "Cc1ccc(Cn2c(=N)n(CC(O)COc3ccccc3)c3ccccc32)cc1.Cl", "note": "(stereo not drawn)", "hERG current change (%, negative = inhibition) at 1uM": -36.1}, {"smiles": "O=C(CSc1ccc2nnc(-c3ccccn3)n2n1)Nc1ccc2c(c1)OCO2", "hERG current change (%, negative = inhibition) at 1uM": 2.61}, {"smiles": "Cl.O=C(NCCCn1ccnc1)c1cc(Cl)cc(Cl)c1", "hERG current change (%, negative = inhibition) at 1uM": 4.65}, {"smiles": "COc1ccc(Cl)cc1NC(=O)CSc1nnc(Cc2cccn2C)n1-c1ccc(F)cc1", "hERG current change (%, negative = inhibition) at 1uM": 2.71}, {"smiles": "Cc1ccc(S(=O)(=O)Nc2ccc3c(c2)nc(CCN2CCCC2)n3C)cc1", "hERG current change (%, negative = inhibition) at 1uM": -13.7}, {"smiles": "CCCN1CCC(=O)N([C@H](COc2ccccc2)c2ccccc2)CC1", "hERG current change (%, negative = inhibition) at 1uM": -76.5}, {"smiles": "O=C(N/N=C/c1ccsc1)c1ccccn1", "hERG current change (%, negative = inhibition) at 1uM": 16.7}, {"smiles": "CCOc1ccc(C(=O)CCC(=O)N(CC)CC(=O)NCc2ccc(Cl)cc2)cc1", "hERG current change (%, negative = inhibition) at 1uM": -8.36}, {"smiles": "COc1ccc(NC(=O)CN2C(=O)C(C)SC(C)C2=O)cc1", "note": "(stereo not drawn)", "hERG current change (%, negative = inhibition) at 1uM": 6.14}, {"smiles": "CCn1c(/N=C/c2ccc(OC)cc2O)nc2ccccc21", "hERG current change (%, negative = inhibition) at 1uM": 14}, {"smiles": "CN(C)c1ccc(NC(=O)CN2CCN(c3ccc(F)cc3)CC2)cc1", "hERG current change (%, negative = inhibition) at 1uM": -3.53}, {"smiles": "Cc1cc(=O)oc2cc(OCCCN3C(=O)c4ccccc4C3=O)ccc12", "hERG current change (%, negative = inhibition) at 1uM": -0.574}, {"smiles": "CCOc1ccc(Nc2nc(Cc3nnc(SCC(=O)NC4CCCCC4)n3C)cs2)cc1", "hERG current change (%, negative = inhibition) at 1uM": -7.35}, {"smiles": "CCNC(=O)N(CCOC)CC1CCCN(C2Cc3ccccc3C2)C1", "note": "(stereo not drawn)", "hERG current change (%, negative = inhibition) at 1uM": 11.7}, {"smiles": "CCN1CCN(CCc2nc3cc([N+](=O)[O-])ccc3n2C)CC1", "hERG current change (%, negative = inhibition) at 1uM": -1.88}, {"smiles": "O=c1nc(-c2ccccc2)n(-c2ccccc2)c2ncccc12", "hERG current change (%, negative = inhibition) at 1uM": 10.8}, {"smiles": "Cc1ccc(C)c(/C=C(\\C(=O)O)c2ccc(S(=O)(=O)N3CCCCC3)s2)c1", "hERG current change (%, negative = inhibition) at 1uM": 6.97}, {"smiles": "CCOC(=O)C(C)Sc1nc2c(c(=O)[nH]c(=O)n2C)n1CCc1ccccc1", "note": "(stereo not drawn)", "hERG current change (%, negative = inhibition) at 1uM": -5.6}, {"smiles": "CC1CCC(NC(=O)Cn2c3c(c(-c4ccccc4Cl)cc2=O)CCC3)CC1", "note": "(stereo not drawn)", "hERG current change (%, negative = inhibition) at 1uM": 9.99}, {"smiles": "CCN1CCN(Cc2cc(=O)oc3ccc(C)cc23)CC1", "hERG current change (%, negative = inhibition) at 1uM": 11.9}, {"smiles": "CCCN1CCN(C(=O)c2oc3c(Cl)cccc3c2C)CC1", "hERG current change (%, negative = inhibition) at 1uM": -0.0965}, {"smiles": "CC(C)Oc1ccc(CCC(=O)N/N=C/c2ccc3c(c2)OCO3)cc1", "hERG current change (%, negative = inhibition) at 1uM": 16.1}, {"smiles": "O=C1C=C(Nc2ccc(Cl)cc2)CC(c2ccco2)C1", "note": "(stereo not drawn)", "hERG current change (%, negative = inhibition) at 1uM": 4.78}, {"smiles": "OCc1ncccc1O", "hERG current change (%, negative = inhibition) at 1uM": 8.62}, {"smiles": "C=Cc1ccc2c(c1)OCCOCCOCCOCCOCCO2", "hERG current change (%, negative = inhibition) at 1uM": -70.2}, {"smiles": "COc1cc(CN2CCN(Cc3ccc([N+](=O)[O-])cc3)CC2)c([N+](=O)[O-])cc1OC.O=C(O)C(=O)O", "hERG current change (%, negative = inhibition) at 1uM": -25.4}, {"smiles": "CC(NC(=O)c1cc2c(=O)n3ccccc3nc2n(CC2CCCO2)c1=N)c1ccccc1", "note": "(stereo not drawn)", "hERG current change (%, negative = inhibition) at 1uM": -72.3}, {"smiles": "Cc1nccc2c1[nH]c1ccccc12", "hERG current change (%, negative = inhibition) at 1uM": 10.2}, {"smiles": "CCN(C(=O)/C=C/c1ccc(OC)cc1)C1CCS(=O)(=O)C1", "note": "(stereo not drawn)", "hERG current change (%, negative = inhibition) at 1uM": -3.05}, {"smiles": "CC(=O)Nc1ccc(-c2nnn(CC(=O)c3ccccc3)n2)cc1Cl", "hERG current change (%, negative = inhibition) at 1uM": 8.22}, {"smiles": "CC1CCCN(CCCNC(=O)c2cn(C)c3ccc(S(=O)(=O)N(C)C4CCCCC4)cc3c2=O)C1", "note": "(stereo not drawn)", "hERG current change (%, negative = inhibition) at 1uM": -13.2}, {"smiles": "Cl.NS(=O)(=O)c1ccc(CCNCc2cc(Cl)ccc2OCc2ccccc2)cc1", "hERG current change (%, negative = inhibition) at 1uM": -59.3}, {"smiles": "O=C(NCCN1CCN(Cc2ccc([N+](=O)[O-])cc2)CC1)C(=O)Nc1ccccc1", "hERG current change (%, negative = inhibition) at 1uM": -53.8}, {"smiles": "O=C(C1CCN(C2CCN(C/C(Cl)=C/c3ccccc3)CC2)CC1)N1CCOCC1", "hERG current change (%, negative = inhibition) at 1uM": -33.8}, {"smiles": "Cc1ccc(SC[C@H](Cc2ccccc2)N2CCN(CCc3ccccc3)CCC2=O)cc1", "hERG current change (%, negative = inhibition) at 1uM": 8.27}, {"smiles": "CCOc1ccc(/C=N/NC(=O)c2cccc3ccccc23)c(OCC)c1", "hERG current change (%, negative = inhibition) at 1uM": 13.6}, {"smiles": "COc1cccc(NC(=O)CCN2CCC(C(N)=O)CC2)c1", "hERG current change (%, negative = inhibition) at 1uM": 16.9}, {"smiles": "Cc1ccc(-c2nc(CS(=O)CC(=O)N3CCC4(CC3)OCCO4)c(C)o2)cc1", "note": "(stereo not drawn)", "hERG current change (%, negative = inhibition) at 1uM": -3.05}, {"smiles": "CCOC(=O)N1CCN(CC(=O)Nc2ccc(C)cc2)CC1", "hERG current change (%, negative = inhibition) at 1uM": 6.17}, {"smiles": "CCCCC(O)(CCN1CCOCC1)c1ccc(Cl)cc1.Cl", "note": "(stereo not drawn)", "hERG current change (%, negative = inhibition) at 1uM": -51.3}, {"smiles": "COc1ccc(Cn2cc3c(-c4ccc(F)cc4)nnc-3c3cc(OC)c(OC)cc32)cc1", "hERG current change (%, negative = inhibition) at 1uM": -75.6}, {"smiles": "Cc1cc(C)n2c(Br)c(CSc3nc4ccccc4o3)nc2n1", "hERG current change (%, negative = inhibition) at 1uM": -53}]}]}
